Test results from PubChem BioAssay AID1159580 (chemical genetic matrix, 2015).
The campaign covered roughly 5,500 compounds. About 2,000 (36%) were called active. About 18% were inconclusive and are not listed. The list shows a part of the results. A number with no mark means an inactive call. Rule as the data show it: active = normalized growth mostly below about 0.91 (no sharp cut-off); inconclusive = no clear call, values can overlap the other calls; inactive = mostly above about 0.92.

Assay: chemical genetic growth profiling, strain panel (AID 1159580);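 also: tested at 20 µM; growth read once vehicle control cultures reached saturation at 30 °C; 1 = growth at the plate median or of vehicle wells; lower values mean less growth of the strain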
Conditions: growth OD
[1] = S. cerevisiae deletion strains, locus YDL101C, strain DUN1, active compounds read low
[2] = S. cerevisiae deletion strains, locus YHR030C, strain SLT2, active compounds read low
[3] = S. cerevisiae deletion strains, locus YHR079C, strain IRE1, active compounds read low
[4] = S. cerevisiae deletion strains, locus YJL095W, strain BCK1, active compounds read low
[5] = S. cerevisiae deletion strains, locus YJR066W, strain TOR1, active compounds read low
[6] = S. cerevisiae deletion strains, locus YLR113W, strain HOG1, active compounds read low
[7] = S. cerevisiae deletion strains, locus YNL183C, strain NPR1, active compounds read low
[8] = S. cerevisiae deletion strains, locus YOR231W, strain MKK1, active compounds read low
[9] = S. cerevisiae deletion strains, locus YPL256C, strain CLN2, active compounds read low

## O=[N+]([O-])c1ccc(-c2csc(Nc3ccncc3)n2)cc1
S. cerevisiae deletion strains, locus YAR019C, strain CDC15, active compounds read low
  normalized growth: 0.995
S. cerevisiae deletion strains, locus YBL105C, strain PKC1, active compounds read low
  normalized growth: 0.978
S. cerevisiae deletion strains, locus YBR135W, strain CKS1, active compounds read low
  normalized growth: 0.982
S. cerevisiae deletion strains, locus YBR136W, strain MEC1, active compounds read low
  normalized growth: 0.996
S. cerevisiae deletion strains, locus YBR160W, strain CDC28, active compounds read low
  normalized growth: 0.989
S. cerevisiae deletion strains, locus YDL017W, strain CDC7, active compounds read low
  normalized growth: 0.99
S. cerevisiae deletion strains, locus YDL028C, strain MPS1, active compounds read low
  normalized growth: 0.998
[1]
  normalized growth: 0.99
S. cerevisiae deletion strains, locus YDL108W, strain KIN28, active compounds read low
  normalized growth: 0.979
S. cerevisiae deletion strains, locus YDL132W, strain cdc53, active compounds read low
  normalized growth: 0.982
S. cerevisiae deletion strains, locus YDL214C, strain PRR2, active compounds read low
  normalized growth: 0.941
S. cerevisiae deletion strains, locus YDR052C, strain DBF4, active compounds read low
  normalized growth: 0.992
S. cerevisiae deletion strains, locus YDR054C, strain cdc34, active compounds read low
  normalized growth: 0.977
S. cerevisiae deletion strains, locus YDR226W, strain ADK1, active compounds read low
  normalized growth: 0.985
S. cerevisiae deletion strains, locus YDR477W, strain SNF1, active compounds read low
  normalized growth: 0.992
S. cerevisiae deletion strains, locus YER123W, strain YCK3, active compounds read low
  normalized growth: 0.982
S. cerevisiae deletion strains, locus YER133W, strain GLC7, active compounds read low
  normalized growth: 0.987
S. cerevisiae deletion strains, locus YFL009W, strain cdc4, active compounds read low
  normalized growth: 0.981
S. cerevisiae deletion strains, locus YFL029C, strain CAK1, active compounds read low
  normalized growth: 1.01
S. cerevisiae deletion strains, locus YFR003C, strain YPI1, active compounds read low
  normalized growth: 0.98
S. cerevisiae deletion strains, locus YFR019W, strain FAB1, active compounds read low
  normalized growth: 0.984
S. cerevisiae deletion strains, locus YFR028C, strain CDC14, active compounds read low
  normalized growth: 0.996
S. cerevisiae deletion strains, locus YGR040W, strain KSS1, active compounds read low
  normalized growth: 0.978
S. cerevisiae deletion strains, locus YGR052W, strain FMP48, active compounds read low
  normalized growth: 1.01
S. cerevisiae deletion strains, locus YGR092W, strain DBF2, active compounds read low
  normalized growth: 0.908
[2]
  normalized growth: 1
[3]
  normalized growth: 1.01
S. cerevisiae deletion strains, locus YHR082C, strain KSP1, active compounds read low
  normalized growth: 1.08
S. cerevisiae deletion strains, locus YHR205W, strain SCH9, active compounds read low
  normalized growth: 0.923
S. cerevisiae deletion strains, locus YIL147C, strain SLN1, active compounds read low
  normalized growth: 0.991
[4]
  normalized growth: 1.03
S. cerevisiae deletion strains, locus YJL128C, strain PBS2, active compounds read low
  normalized growth: 0.943
S. cerevisiae deletion strains, locus YJL157C, strain FAR1, active compounds read low
  normalized growth: 0.996
S. cerevisiae deletion strains, locus YJR016C, strain ILV3, active compounds read low
  normalized growth: 0.978
S. cerevisiae deletion strains, locus YJR066W, strain TOR1 (second series), active compounds read low
  normalized growth: 0.991
[5]
  normalized growth: 0.968
S. cerevisiae deletion strains, locus YKL048C, strain ELM1, active compounds read low
  normalized growth: 0.976
S. cerevisiae deletion strains, locus YKL067W, strain YNK1, active compounds read low
  normalized growth: 0.941
S. cerevisiae deletion strains, locus YKL101W, strain HSL1, active compounds read low
  normalized growth: 0.98
S. cerevisiae deletion strains, locus YKL193C, strain SDS22, active compounds read low
  normalized growth: 0.988
S. cerevisiae deletion strains, locus YKL203C, strain TOR2, active compounds read low
  normalized growth: 1.07
[6]
  normalized growth: 0.981
S. cerevisiae deletion strains, locus YLR133W, strain CKI1, active compounds read low
  normalized growth: 0.976
S. cerevisiae deletion strains, locus YLR403W, strain SFP1, active compounds read low
  normalized growth: 1.01
S. cerevisiae deletion strains, locus YML070W, strain DAK1, active compounds read low
  normalized growth: 0.991
S. cerevisiae deletion strains, locus YMR001C, strain CDC5, active compounds read low
  normalized growth: 0.993
S. cerevisiae deletion strains, locus YMR205C, strain PFK2 (second series), active compounds read low
  normalized growth: 0.973
S. cerevisiae deletion strains, locus YMR277W, strain FCP1, active compounds read low
  normalized growth: 0.989
S. cerevisiae deletion strains, locus YNL006W, strain LST8, active compounds read low
  normalized growth: 0.994
S. cerevisiae deletion strains, locus YNL020C, strain ARK1, active compounds read low
  normalized growth: 0.975
S. cerevisiae deletion strains, locus YNL161W, strain CBK1, active compounds read low
  normalized growth: 0.994
[7]
  normalized growth: 1.02
S. cerevisiae deletion strains, locus YNL207W, strain RIO2, active compounds read low
  normalized growth: 0.984
S. cerevisiae deletion strains, locus YNL222W, strain SSU72, active compounds read low
  normalized growth: 0.996
S. cerevisiae deletion strains, locus YNL307C, strain MCK1 (second series), active compounds read low
  normalized growth: 0.976
S. cerevisiae deletion strains, locus YOL078W, strain AVO1, active compounds read low
  normalized growth: 0.986
S. cerevisiae deletion strains, locus YOL136C, strain PFK27, active compounds read low
  normalized growth: 0.979
S. cerevisiae deletion strains, locus YOR061W, strain CKA2, active compounds read low
  normalized growth: 0.957
S. cerevisiae deletion strains, locus YOR119C, strain RIO1, active compounds read low
  normalized growth: 1.01
[8]
  normalized growth: 0.97
S. cerevisiae deletion strains, locus YOR329C, strain SCD5, active compounds read low
  normalized growth: 0.992
S. cerevisiae deletion strains, locus YPL031C, strain PHO85, active compounds read low
  normalized growth: 0.98
S. cerevisiae deletion strains, locus YPL153C, strain RAD53, active compounds read low
  normalized growth: 1
S. cerevisiae deletion strains, locus YPL204W, strain HRR25, active compounds read low
  normalized growth: 0.982
S. cerevisiae deletion strains, locus YPL209C, strain IPL1, active compounds read low
  normalized growth: 0.991
[9]
  normalized growth: 1.03
S. cerevisiae deletion strains, locus YPR025C, strain CCL1, active compounds read low
  normalized growth: 0.985
S. cerevisiae deletion strains, locus YPR106W, strain ISR1, active compounds read low
  normalized growth: 0.98
S. cerevisiae deletion strains, locus YPR111W, strain DBF20, active compounds read low
  normalized growth: 0.969
S. cerevisiae deletion strains, strain NNK1, active compounds read low
  normalized growth: 0.996
S. cerevisiae deletion strains, strain TSCII, active compounds read low
  normalized growth: 1

## O=C1CN=C(c2ccccc2Cl)c2cc([N+](=O)[O-])ccc2N1
[2]
  normalized growth: 0.869
[3]
  normalized growth: 0.965
[4]
  normalized growth: 0.981
[5]
  normalized growth: 0.945
[6]
  normalized growth: 0.963
[7]
  normalized growth: 0.9
[8]
  normalized growth: 0.962
[9]
  normalized growth: 0.924

## O=[N+]([O-])c1cccc(-c2csc(Nc3ccccc3Cl)n2)c1
S. cerevisiae deletion strains, locus YAL013W, strain DEP1, active compounds read low
  normalized growth: 0.94
S. cerevisiae deletion strains, locus YBR229C, strain ROT2, active compounds read low
  normalized growth: 0.966
[1]
  normalized growth: 0.978
S. cerevisiae deletion strains, locus YDR150W, strain NUM1, active compounds read low
  normalized growth: 0.934
S. cerevisiae deletion strains, locus YEL061C, strain CIN8, active compounds read low
  normalized growth: 0.929
S. cerevisiae deletion strains, locus YGR078C, strain PAC10, active compounds read low
  normalized growth: 0.938
S. cerevisiae deletion strains, locus YGR229C, strain SMI1, active compounds read low
  normalized growth: 0.959
[2]
  normalized growth: 0.418 (active)
S. cerevisiae deletion strains, locus YHR087W, strain rtc3, active compounds read low
  normalized growth: 0.955
S. cerevisiae deletion strains, locus YJL187C, strain SWE1, active compounds read low
  normalized growth: 1.01
S. cerevisiae deletion strains, locus YJR043C, strain POL32, active compounds read low
  normalized growth: 0.979
S. cerevisiae deletion strains, locus YJR075W, strain HOC1, active compounds read low
  normalized growth: 0.88 (active)
S. cerevisiae deletion strains, locus YKL190W, strain CNB1, active compounds read low
  normalized growth: 0.907 (active)
S. cerevisiae deletion strains, locus YLR039C, strain RIC1, active compounds read low
  normalized growth: 0.6 (active)
S. cerevisiae deletion strains, locus YLR058C, strain SHM2 (second series), active compounds read low
  normalized growth: 0.964
S. cerevisiae deletion strains, locus YLR085C, strain ARP6, active compounds read low
  normalized growth: 0.571 (active)
S. cerevisiae deletion strains, locus YLR262C, strain YPT6, active compounds read low
  normalized growth: 0.727 (active)
S. cerevisiae deletion strains, locus YML094W, strain GIM5, active compounds read low
  normalized growth: 0.818 (active)
S. cerevisiae deletion strains, locus YMR219W, strain ESC1, active compounds read low
  normalized growth: 0.964
S. cerevisiae deletion strains, locus YMR263W, strain SAP30, active compounds read low
  normalized growth: 0.945
S. cerevisiae deletion strains, locus YNL153C, strain GIM3, active compounds read low
  normalized growth: 0.972
S. cerevisiae deletion strains, locus YNL298W, strain CLA4 (second series), active compounds read low
  normalized growth: 0.82 (active)
S. cerevisiae deletion strains, locus YNL322C, strain KRE1, active compounds read low
  normalized growth: 0.977
S. cerevisiae deletion strains, locus YNR030W, strain Alg12, active compounds read low
  normalized growth: 0.811 (active)
S. cerevisiae deletion strains, locus YOL006C, strain TOP1, active compounds read low
  normalized growth: 0.638 (active)
S. cerevisiae deletion strains, locus YPL055C, strain LGE1, active compounds read low
  normalized growth: 0.715 (active)
S. cerevisiae deletion strains, locus YPL241C, strain CIN2, active compounds read low
  normalized growth: 0.82 (active)
S. cerevisiae deletion strains, locus YPR135W, strain CTF4, active compounds read low
  normalized growth: 0.795
S. cerevisiae strains, strain wild type, active compounds read low
  normalized growth: 0.915
